Screens (PubChem BioAssay)
An excerpt weighted towards active compounds, which were near 9% of everything screened.
Lamin A splicing: LMNA splicing modulation; HeLa LMNA splicing GFP/RFP minigene ratio, 48 h; 0.01% of 200,000 active; Potency, µM (top dose mostly 46.1 µM), inactives show at the highest dose ratio change, negative = inhibition, usual class: inhibitors; active means well fitted inhibition curve with a large enough effect in the signal ratio, with a control signal flat, not every such curve was filed as active; inconclusive means small, poorly fitted or top-dose-only effect, or effect the other way, or a change in a side signal; the % refers to the signal ratio; further: on the % scale 0 is the no-effect control and ±100 the full control effect
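S3 HeLa stable clones carrying a lamin A-EGFP splicing minigene plus DsRed2 were seeded at 600 cells/well in Opti-MEM with 2% FBS, pin-dosed and incubated 48 h at 37°C. Acumen cytometry (488 nm) gave the GFP/RFP total-intensity ratio.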
KinaseGlo FLuc: Kinase-Glo luciferase inhibition (counter-screen). Kinase-Glo luciferase, ATP luminescence, 8 min. Potency, µM (series often up to 38.3 µM), for the others: top-dose activity change, negative = inhibition, hits mostly inhibitors. 0.28% of 200,000 active. AID 1379; further: on the % scale 0 is the no-effect control and ±100 the full control effect; nearly all actives have a fitted effect of over 60% in size
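Compounds were added to a substrate mix at pH 7.2 (50 mM imidazole, 10 uM ATP, within the enzyme's linear range), followed by Kinase-Glo detection reagent; luminescence was measured after 8 minutes at ambient temperature.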
HPGD block: blocks human HPGD enzyme activity; purified HPGD, NADH fluorescence kinetic, PGE2 substrate; P15428; AID 894; 4.3% of 150,000 active; Potency, µM, without a hit: at the highest dose activity change, negative = inhibition, usual class: inhibitors; active means well fitted inhibition curve with a large enough effect, not every such curve was filed as active; inconclusive means small, poorly fitted or top-dose-only effect, or another doubt; inactive means no such curve, though single readings can be large or run the other way; further: on the % scale 0 is the no-effect control and ±100 the full control effect
Target sequence (P15428 whole entry, looked up): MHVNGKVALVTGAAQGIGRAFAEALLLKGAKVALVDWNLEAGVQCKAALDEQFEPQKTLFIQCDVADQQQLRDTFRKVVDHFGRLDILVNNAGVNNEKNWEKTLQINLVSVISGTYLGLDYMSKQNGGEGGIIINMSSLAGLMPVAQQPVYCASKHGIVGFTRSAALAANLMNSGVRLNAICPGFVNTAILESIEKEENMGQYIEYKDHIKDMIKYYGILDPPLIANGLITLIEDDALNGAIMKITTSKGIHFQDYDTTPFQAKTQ
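NADH formation kinetics: reaction with 30 uM PGE2 and 1 mM NAD+ (final), 20 nM enzyme, Tris-HCl pH 8 with Tween 20, after 15 min compound preincubation at room temperature. Fluorescence change, last versus first of five reads.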
HTT aggregate: mutant huntingtin aggregation inhibition | PC12 HttQ103-GFP aggregates, Acumen cytometry, 40 h | Potency, µM (doses to about 46.1 µM), for inactives: at the highest dose activity change, negative = inhibition, most hits filed as inhibitors | 1.1% of 220,000 active | AID 1688; further: on the % scale 0 is the no-effect control and ±100 the full control effect; nearly all actives have a fitted effect of over 60% in size
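Inducible Q103 Huntingtin exon 1–GFP PC12 line, 1500 cells/well in phenol red free DMEM with 5% equine and 5% calf serum. Tebufenozide 100 nM induced expression; compounds titrated; aggregates quantified by cytometry.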
HTT cytoprotect: protects HTT-Q103 PC12 cells, measured by ATP. Potency, µM (titrated, usually from 56.4 µM), for inactives: cytoprotection (ATP increase), actives largely listed as activators. PC12 HTT-Q103 induced, cytoprotection, ATP luminescence, 40 h. AID 1471. 0.14% of 230,000 active; further: % of control where 0% means no effect; nearly all actives have a fitted effect of over 45% in size
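Quantitative HTS on tebufenozide-induced (100 nM) PC12 cells expressing HTTQ103 exon 1–GFP; compounds tested as a concentration series; survival measured via cellular ATP.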
ALDH1A1 block: ALDH1A1 (human) enzyme inhibition; P00352; Purified ALDH1A1, NADH fluorescence, propionaldehyde substrate; Potency, µM (highest dose often 75.3 µM), inactives show at the highest dose activity, negative = inhibition, usual class: inhibitors; 7.3% of 220,000 active; AID 1030; active means well fitted inhibition curve with a large enough effect, not every such curve was filed as active; inconclusive means small, poorly fitted or top-dose-only effect, or another doubt; inactive means no such curve, though single readings can be large or run the other way;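 further: plate controls were no enzyme wells and a reference inhibitor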
Target sequence (P00352 whole entry, looked up): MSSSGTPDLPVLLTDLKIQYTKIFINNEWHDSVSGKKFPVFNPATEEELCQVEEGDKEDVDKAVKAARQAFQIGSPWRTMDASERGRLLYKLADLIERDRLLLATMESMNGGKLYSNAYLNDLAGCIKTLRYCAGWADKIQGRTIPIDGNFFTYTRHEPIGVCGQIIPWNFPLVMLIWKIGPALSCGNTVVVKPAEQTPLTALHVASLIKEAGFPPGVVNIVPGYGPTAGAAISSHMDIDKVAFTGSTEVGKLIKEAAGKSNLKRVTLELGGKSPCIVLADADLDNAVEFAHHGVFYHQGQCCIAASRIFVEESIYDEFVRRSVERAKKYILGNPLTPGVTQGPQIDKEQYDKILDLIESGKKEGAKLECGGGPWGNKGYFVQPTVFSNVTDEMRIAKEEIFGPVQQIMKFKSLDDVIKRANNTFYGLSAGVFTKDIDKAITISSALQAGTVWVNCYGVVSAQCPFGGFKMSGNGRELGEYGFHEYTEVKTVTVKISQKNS
* hit, by the source's call; [ ] = remark or other dose. Unless noted, the call rests on the fitted dose curve; in most records, active means well fitted curve in the direction sought with a large enough effect; inconclusive means small, poorly fitted or top-dose-only effect, or another doubt; inactive means no such curve, though single readings can be large; an effect the other way counts as inactive or inconclusive. Potency means the concentration at half of the fitted maximal effect.

What do the screens show for `O=c1c(Cl)c(N2CCN(c3ccccc3)CC2)cnn1C12CC3CC(CC(C3)C1)C2`?
Lamin A splicing: -13%; KinaseGlo FLuc: -1%; HPGD block: -5%; HTT aggregate: -6%; HTT cytoprotect: 18%[10 µM]; ALDH1A1 block: 10µM*

What do the screens show for `Cc1nn(-c2ccccc2)c(C)c1C=O`?
HTT aggregate: -5%[9.22 µM]; HTT cytoprotect: 14%[10 µM]

Results for Cn1c(=O)c(CCc2ccccc2)nc2cnc(Oc3ccccc3)nc21 ?
KinaseGlo FLuc: -3%; HPGD block: -16%; HTT cytoprotect: -3%; ALDH1A1 block: 8.9µM*

What do the screens show for `Cc1ccc(S(=O)(=O)N2c3ccccc3CC2C)cc1` (configuration not stated)?
Lamin A splicing: inconclusive; KinaseGlo FLuc: 1%; HTT aggregate: -3%; HTT cytoprotect: -13%[10 µM]; ALDH1A1 block: -4%

How did Cc1nn2cc(-c3ccccc3)nc2s1 do in these assays?
Lamin A splicing: -2%; KinaseGlo FLuc: -16%; HPGD block: -6%; HTT aggregate: -2%; HTT cytoprotect: -106%[10 µM]; ALDH1A1 block: 5%

How did COc1ccc(-n2nc3c(c2NC(=O)C24CC5CC(CC(C5)C2)C4)CS(=O)C3)cc1 (configuration not stated) do in these assays?
Lamin A splicing: -6%; KinaseGlo FLuc: 0%; HPGD block: -3%; HTT aggregate: -6%; HTT cytoprotect: 0%; ALDH1A1 block: 2.8µM*

What do the screens show for `O=C(NCc1ccco1)c1ccc2c(=O)n(CC3CCCO3)c(=S)[nH]c2c1` (configuration not stated)?
Lamin A splicing: 0%; KinaseGlo FLuc: 0%; HPGD block: -13%; HTT aggregate: 0%; HTT cytoprotect: -5%[1.9 µM]; ALDH1A1 block: 3.2µM*

What do the screens show for `Cc1cc(-c2csc(NCc3ccccc3)n2)c(C)n1C`?
Lamin A splicing: -8%[46 µM]; KinaseGlo FLuc: -7%; HTT aggregate: 10%; HTT cytoprotect: -12%; ALDH1A1 block: 20µM*

How did O=c1[nH]c(NNC(=S)NC2CCCCC2)nc2c1C1(CCCC1)Cc1ccccc1-2 do in these assays?
HTT aggregate: 17%[9.22 µM]; HTT cytoprotect: 21%[10 µM]

How did Nc1nc(=S)[nH]c2c1C1(CCCC1)Cc1ccccc1-2 do in these assays?
Lamin A splicing: 4%; KinaseGlo FLuc: -2%; HPGD block: 13µM*; HTT aggregate: -2%; HTT cytoprotect: 5%; ALDH1A1 block: -10%

Results for COc1ccc(/C=N/NC(=O)c2cc(C)on2)c2ccccc12 ?
Lamin A splicing: 5%; KinaseGlo FLuc: -4%; HPGD block: -11%; HTT aggregate: 1%; HTT cytoprotect: 7%; ALDH1A1 block: -1%

What do the screens show for `CCCOc1ccc(N2CC(C(=O)NC(C)C)CC2=O)cc1` (configuration not stated)?
Lamin A splicing: -3%; KinaseGlo FLuc: 0%; HPGD block: -6%; HTT aggregate: -2%; HTT cytoprotect: -22%[10 µM]; ALDH1A1 block: 0%

Results for CC(C)(C)c1ccc(S(=O)(=O)N(CCCN2CCOCC2)Cc2cccs2)cc1 ?
Lamin A splicing: inconclusive; KinaseGlo FLuc: 0%; HPGD block: 25µM*; HTT aggregate: 13%; ALDH1A1 block: 19%

Results for O=C(NCCSC1CCCCC1)c1ccccc1 ?
KinaseGlo FLuc: -2%; HTT aggregate: 6%[9.22 µM]; HTT cytoprotect: -13%; ALDH1A1 block: inconclusive

How did O=C(CCc1ccccc1)Nc1ccc(NC(=O)c2ccco2)nc1 do in these assays?
Lamin A splicing: 3%; KinaseGlo FLuc: -2%; HPGD block: -14%; HTT aggregate: 0%; HTT cytoprotect: -29%[10 µM]; ALDH1A1 block: 5%

What do the screens show for `Cc1nc(NCCN2CCOCC2)c2nnn(Cc3ccccc3Cl)c2n1`?
Lamin A splicing: -14%; KinaseGlo FLuc: -5%; HPGD block: -12%; HTT aggregate: 3%; HTT cytoprotect: -9%; ALDH1A1 block: 16µM*

How did CCn1c(SCC(=O)Nc2sc3c(c2C#N)CCCC3)nnc1-c1ccncc1 do in these assays?
Lamin A splicing: -16%; KinaseGlo FLuc: 2%; HPGD block: -9%; HTT aggregate: 12%; HTT cytoprotect: 34%[10 µM]; ALDH1A1 block: 18µM*

Results for C/C(Cn1nnc([N+](=O)[O-])n1)=N\NC(=O)c1ccc(O)cc1 ?
HTT aggregate: -18%[9.22 µM]; HTT cytoprotect: 0%[10 µM]

What do the screens show for `Cc1csc2c(NC3CCN(Cc4ccccc4)CC3)ncnc12`?
HTT aggregate: 26%[9.22 µM]; HTT cytoprotect: 5%[10 µM]

How did O=C1NC(c2cccc(Br)c2)=N/C1=C\c1ccco1 do in these assays?
Lamin A splicing: -12%; KinaseGlo FLuc: -5%; HPGD block: inconclusive; HTT aggregate: -16%; HTT cytoprotect: 15%[10 µM]; ALDH1A1 block: 11µM*

Results for COc1ccc(-n2c(=S)[nH]c3cc(C(=O)NCc4ccco4)ccc3c2=O)cc1OC ?
Lamin A splicing: 11%; KinaseGlo FLuc: 8%; HPGD block: -13%; HTT aggregate: 8%; HTT cytoprotect: -21%; ALDH1A1 block: 0.11µM*

Results for CC(Cc1c[nH]c2ccccc12)C(=O)O (configuration not stated) ?
Lamin A splicing: 31%[46 µM]; KinaseGlo FLuc: -1%; HTT aggregate: 25%; HTT cytoprotect: 2%; ALDH1A1 block: 9%

Results for CCCn1c2ccccc2c2nnc(SCC(=O)Nc3ncccn3)nc21 ?
Lamin A splicing: -2%; KinaseGlo FLuc: -8%; HPGD block: -38%; HTT aggregate: -10%; HTT cytoprotect: -15%; ALDH1A1 block: 7.1µM*

What do the screens show for `CCN(CC)C(=O)CSc1nnc(-c2cc(-c3ccc(Cl)cc3)nc3ccccc23)o1`?
Lamin A splicing: 7%; KinaseGlo FLuc: 0%; HPGD block: inconclusive; HTT aggregate: 4%; HTT cytoprotect: -11%[10 µM]; ALDH1A1 block: inconclusive
